Compound activity deposited in PubChem by several laboratories.
A selection: hits, their analogues and other compounds. The true share with any hit is near 1.3%.
SARS 3CLpro inh: SARS-CoV 3CLpro protease inhibition; recombinant SARS-CoV 3CLpro, quenched FRET peptide cleavage; inhibition, % at 6 µM; actives 0.14% (n = 290,000); AID 1706; in the data active = inhibition above about 12%
BJeLR lethal: BJeLR cell viability loss. BJeLR (HRASV12) viability, CellTiter-Glo ATP luminescence, 48 h. inhibition, % (no concentration beside the values). actives 0.17% (n = 300,000). AID 1554; in the data active = inhibition above about 50%
PfHsp40 rescue: restores yeast growth despite PfHsp40 toxicity; AID 504582; actives 0.68% (n = 340,000); growth rescue, % at 12.5 µM; S. cerevisiae expressing PfHsp40, growth rescue, ATP luminescence; in the data active = growth rescue above about 28%, passing the limit was not always enough;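 note: yeast W303a lacking pdr1 and pdr3 grown in galactose medium; growth measured after three days at 30 °C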
Sa RN4220 lethal: kills Staphylococcus aureus RN4220 | S. aureus RN4220 growth, OD600, 16 h | actives 0.33% (n = 330,000) | inhibition, % (test concentration not listed); in the data active = inhibition above about 85%
Sa ugtP lethal: kills S. aureus RN4220 lacking UgtP | S. aureus RN4220 ugtP deletion, OD600 growth, 16 h | growth inhibition, % (test concentration not listed) | actives 0.54% (n = 330,000) | AID 1259309; in the data active = growth inhibition above about 68%
Numbers stand for hits.

Screening Cc1sc2nc3c(C(=O)N4CCN(c5ccccn5)CC4)cccn3c(=O)c2c1C returned SARS 3CLpro inh inactive.
For NC(=O)C1CN(S(=O)(=O)c2ccc(Cl)cc2F)c2ccccc2O1 (stereo unspecified) the results were SARS 3CLpro inh inactive, BJeLR lethal inactive and PfHsp40 rescue inactive.
CCOc1ccc(CSCCNC(=S)Nc2ccc(OC)cc2)cc1 was read as SARS 3CLpro inh inactive, BJeLR lethal inactive, PfHsp40 rescue inactive, Sa RN4220 lethal inactive and Sa ugtP lethal inactive.
Cn1c(=O)oc2cc(S(=O)(=O)N3CCCC(C(=O)NCC4COc5ccccc5O4)C3)ccc21 (stereo unspecified) was read as SARS 3CLpro inh inactive, BJeLR lethal inactive, PfHsp40 rescue inactive, Sa RN4220 lethal inactive and Sa ugtP lethal inactive.
Screening COC(=O)c1oc2ccc(Br)cc2c1NC(=O)CCN1CCOCC1 returned SARS 3CLpro inh inactive, BJeLR lethal inactive, PfHsp40 rescue inactive, Sa RN4220 lethal inactive and Sa ugtP lethal inactive.
`N=C1SCC(=O)N1c1ncc(Cc2cccc(Cl)c2)s1` gave SARS 3CLpro inh inactive, BJeLR lethal inactive, PfHsp40 rescue inactive, Sa RN4220 lethal 97 and Sa ugtP lethal 98.
For Cc1onc(-c2c(Cl)cccc2Cl)c1C(=O)NC1C(=O)N2C1SC(C)(C)C2C(=O)O (stereo unspecified) the results were SARS 3CLpro inh inactive, BJeLR lethal inactive, PfHsp40 rescue inactive, Sa RN4220 lethal 100.8 and Sa ugtP lethal 100.5.
COc1ccc(-c2nnc(NC(=O)c3ccc([N+](=O)[O-])o3)o2)c(OC)c1 was read as SARS 3CLpro inh inactive, BJeLR lethal inactive, PfHsp40 rescue inactive, Sa RN4220 lethal inactive and Sa ugtP lethal 96.
For O=S(=O)(Nc1ccccc1O)c1ccc(-c2ccccc2)cc1 the results were SARS 3CLpro inh inactive, BJeLR lethal inactive, PfHsp40 rescue inactive, Sa RN4220 lethal inactive and Sa ugtP lethal inactive.
Screening Cc1csc(-c2cnn(-c3ccccc3)c2NC(=O)c2ccc(C(F)(F)F)cc2)n1 returned SARS 3CLpro inh inactive, BJeLR lethal inactive, PfHsp40 rescue 46, Sa RN4220 lethal inactive and Sa ugtP lethal inactive.
`Cc1ccc(C(=O)Nc2ccc(Br)c(C(F)(F)F)c2)cc1` gave SARS 3CLpro inh inactive, BJeLR lethal inactive, PfHsp40 rescue inactive, Sa RN4220 lethal inactive and Sa ugtP lethal 91.
`COc1cc([C@H]2c3[nH]c4ccccc4c3C[C@H]3C(=O)N4[C@@H](c5cc(OC)c(OC)c(OC)c5)c5[nH]c6ccccc6c5C[C@H]4C(=O)N23)cc(OC)c1OC` gave SARS 3CLpro inh inactive, BJeLR lethal 83 and PfHsp40 rescue inactive.
COc1ccc([N+](=O)[O-])c(S(=O)(=O)c2ccccc2)n1 was read as SARS 3CLpro inh inactive, BJeLR lethal inactive, Sa RN4220 lethal inactive and Sa ugtP lethal 96.
Screening COc1cccc(N2CC(NC(=O)c3cccc4ccccc34)CC2=O)c1 (stereo unspecified) returned BJeLR lethal inactive, PfHsp40 rescue inactive, Sa RN4220 lethal inactive and Sa ugtP lethal inactive.
`CNC(=S)Nc1ccc(C23CC4CC(CC(C4)C2)C3)cc1` gave SARS 3CLpro inh inactive, BJeLR lethal inactive, PfHsp40 rescue 179, Sa RN4220 lethal inactive and Sa ugtP lethal inactive.
OCCC1CN(Cc2cccn2-c2ncccn2)CCN1Cc1ccccc1 (stereo unspecified) was read as SARS 3CLpro inh inactive, BJeLR lethal inactive, PfHsp40 rescue inactive, Sa RN4220 lethal inactive and Sa ugtP lethal inactive.
COc1cc(NS(=O)(=O)c2ccc(C)cc2)c2ncccc2c1 was read as SARS 3CLpro inh inactive, BJeLR lethal inactive, PfHsp40 rescue 542.0, Sa RN4220 lethal inactive and Sa ugtP lethal inactive.
CCC(=O)NC(c1ccco1)c1cc(Cl)c2cccnc2c1OC (stereo unspecified) was read as PfHsp40 rescue inactive, Sa RN4220 lethal inactive and Sa ugtP lethal inactive.
O=C(CSc1ccc([N+](=O)[O-])cn1)Nc1ccc2c(c1)OCCO2 was read as SARS 3CLpro inh inactive, BJeLR lethal inactive, PfHsp40 rescue inactive, Sa RN4220 lethal inactive and Sa ugtP lethal inactive.
CCCn1c(N)c(C(=O)CSc2nc(C)cs2)c(=O)[nH]c1=O was read as SARS 3CLpro inh inactive, BJeLR lethal inactive, PfHsp40 rescue 26, Sa RN4220 lethal inactive and Sa ugtP lethal inactive.
FC(F)(F)c1cccc(NC(=S)Nc2ccc(Cl)c(Cl)c2)c1 was read as SARS 3CLpro inh inactive, BJeLR lethal inactive, PfHsp40 rescue inactive, Sa RN4220 lethal 101 and Sa ugtP lethal 101.
CCN(C(=O)COC(=O)c1cc(OC)c(OC)cc1[N+](=O)[O-])C1CCS(=O)(=O)C1 (stereo unspecified) was read as SARS 3CLpro inh inactive, BJeLR lethal inactive, PfHsp40 rescue inactive, Sa RN4220 lethal inactive and Sa ugtP lethal inactive.
CC(C)(C)c1cc(C=C(C#N)C#N)cc(C(C)(C)C)c1O was read as PfHsp40 rescue 210.6, Sa RN4220 lethal inactive and Sa ugtP lethal inactive.
For Oc1ccc(C=NN(c2ccccc2)c2ccccc2)cc1O the results were Sa RN4220 lethal inactive and Sa ugtP lethal inactive.
Screening CC1(C)CC2(CCO1)OC(=O)CC2C(=O)Nc1ccc(Cl)cc1[N+](=O)[O-] (stereo unspecified) returned SARS 3CLpro inh inactive, BJeLR lethal inactive, PfHsp40 rescue inactive, Sa RN4220 lethal inactive and Sa ugtP lethal inactive.
CC(=O)c1ccc(OCC(=O)N2CCN(S(=O)(=O)c3ccc(Br)s3)CC2)cc1 was read as PfHsp40 rescue inactive, Sa RN4220 lethal inactive and Sa ugtP lethal inactive.
`O=C(c1cccs1)c1no[n+]([O-])c1C(=O)c1cccs1` gave SARS 3CLpro inh inactive, BJeLR lethal 71, PfHsp40 rescue inconclusive, Sa RN4220 lethal inactive and Sa ugtP lethal inactive.
Screening Fc1ccc(CCNC(=S)Nc2ccc(F)c(Cl)c2)cc1 returned SARS 3CLpro inh inactive, BJeLR lethal inactive, PfHsp40 rescue 113, Sa RN4220 lethal inactive and Sa ugtP lethal inactive.
Screening COc1ccc2nc(-n3c(C)ccc3C)sc2c1 returned SARS 3CLpro inh inactive, BJeLR lethal inactive, PfHsp40 rescue inactive, Sa RN4220 lethal inactive and Sa ugtP lethal inactive.
For O=C(c1c(F)c(F)c(F)c(F)c1F)N1CCN(c2cccc(C(F)(F)F)c2)CC1 the results were SARS 3CLpro inh inactive, BJeLR lethal inactive, PfHsp40 rescue inactive, Sa RN4220 lethal inactive and Sa ugtP lethal inactive.
Screening Cc1ccc(NC(=S)NC(NC(=O)c2ccccc2C)C(Cl)(Cl)Cl)c(C)c1 (stereo unspecified) returned SARS 3CLpro inh 12.8, BJeLR lethal inactive, PfHsp40 rescue inactive, Sa RN4220 lethal inactive and Sa ugtP lethal inactive.
`C/C(=N\NC(=S)NCCc1ccccc1)c1ccc(Cl)cc1Cl` gave SARS 3CLpro inh inactive, BJeLR lethal inactive and PfHsp40 rescue inactive.
